Measurements published in PubChem BioAssay.
Several values for one entry are separate records, joined by “and”; a condition that tells them apart may be missing. Equal entries are not always repeated. Records with an inconclusive call do not appear. Activity calls are given as the source filed them.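 How the source made its calls, unless noted: active means inhibition above 54%, about 3 SD of non-fluorescent compounds; inactive means the rest.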

Assays:
[1] = rapamycin-like changes in RPL19A-GFP expression – cell-based, S. cerevisiae, multiplex flow cytometry, primary screen (AID 1862; in the data active means percent of DMSO control GFP below about 86%;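 further: lower values mimic rapamycin by blocking the RPL19A rise seen in DMSO cells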); settings: S. cerevisiae RPL19A-GFP strain, flow cytometry fluorescence, 3 h; at 10 µM; stronger effect = lower value
[2] = TOR pathway GLN3 branch reporter MEP2-GFP changes – S. cerevisiae, multiplex flow cytometry, primary screen (AID 1867;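 active means GFP response, as percent of the DMSO control, above the screen-wide mean plus 3 SD, about 139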;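 further: median GFP channel fluorescence of barcode-gated MEP2-GFP cells measured by flow cytometry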); settings: S. cerevisiae MEP2-GFP strain, 3 h, at 10 µM, stronger effect = higher value, 100% means same as DMSO wells
[3] = TOR pathway RTG branch CIT2 reporter changes – S. cerevisiae, GFP fusion, multiplex flow cytometry, primary screen (AID 1870;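 active means percent response above a set limit, the screen-wide mean plus 3 SD, cut at about 130% in these data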;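 further: barcoded CIT2-GFP strain pooled with four other GFP strains with rapamycin as positive control; median GFP fluorescence per well over plate mean of DMSO wells so 100% = DMSO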); settings: S. cerevisiae CIT2-GFP expression, 3 h, at 10 µM, stronger effect = higher value
[4] = TOR pathway LAP4-GFP level changes – S. cerevisiae, multiplex flow cytometry, primary screen (AID 1873;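 active means GFP signal, as percent of the solvent control, above the screen mean plus 3 SD, about 149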); settings: S. cerevisiae LAP4-GFP expression, 3 h, at 10 µM, stronger effect = higher value
[5] = yeast AGP1-GFP level changes, GLN3 branch – cell-based, multiplex flow cytometry, S. cerevisiae, primary screen (AID 1887;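 active means GFP signal above the screen-wide mean plus 3 SD, that is over about 124.5% of the solvent control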;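 further: AGP1-GFP fusion strain of S. cerevisiae within a five-strain barcoded multiplex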); settings: 3 h, at 10 µM, stronger effect = higher value
[6] = reduced mouse 2C T cell binding to pMHC/ICAM-1 vesicles – MLPCN validation set, flow cytometry, LFA-1/ICAM-1 modulator project, pilot screen (AID 2523;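 active means response below a set limit, under 55% cells CD8-positive and vesicle-bound, and CD8 cells' 90th-percentile brightness under 279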;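 on vesicle binding response: mean PE anti-B7-1 fluorescence of CD8+ cells relative to row control; 100% = QL9-loaded vesicles with DMSO vehicle in the same plate row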); settings: 2C mouse CD8+ T cells, at 7 µM, stronger effect = lower value; double positive events: measured here: CD8+/vesicle+ event percentage
[7] = molecular target: Integrin beta-1 (Homo sapiens) + Integrin alpha-4 (Homo sapiens) (UniProt P13612+P05556); assay: alpha4beta1 integrin LIBS antibody binding reduction – U937 cells, HUTS-21 mAb, flow cytometry, validation set, VLA-4 allosteric modulator project, pilot screen (AID 2674;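 active means inhibition above 50%, about 3 SD of the validation set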;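 further: antibody binding induced by the VLA-4 ligand LDV present at three times its Kd; 0% = LDV ligand with antibody and no compound and 100% = antibody without LDV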); settings: HUTS-21 LIBS mAb binding, at 6.7 µM, stronger effect = higher value, binding induced by LDV ligand
[8] = calorie-restriction mimetic ROS inhibitors, yeast – validation compound set, pilot screen (AID 2706;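 active means superoxide response below 65% of plate, a cut near 3 SD across the whole screen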;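 further: yeast exposed to compound for one week at 30 degrees C before staining; 100% = mean of all compound wells on the same plate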); settings: S. cerevisiae aging, superoxide DHE fluorescence; at 10 µM; stronger effect = lower value
[9] = molecular target: Beta-adrenergic receptor kinase 1 (Homo sapiens) (UniProt P25098); assay: GRK2 binders displacing RNA aptamer, biochemical, validation, human GRK2, bead flow cytometry (AID 488806;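 active means aptamer binding inhibition above 30%, about 3 SD of noise from non-fluorescent compounds; inactive means inhibition at or below 30%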); settings: bead-bound GRK2, FAM-aptamer displacement, at 10 µM, stronger effect = higher value
[10] = molecular target: Beta-2 adrenergic receptor (Homo sapiens) (UniProt P07550); assay: agonist-induced loss of surface beta2AR – cell-based, FAP fluorogen, flow cytometry, validation set, pilot screen (AID 504459;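 active means percent response above 42, roughly 3 SD of non-fluorescent test compounds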;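 further: agonist-driven loss of surface beta2AR via internalization measured by FAP dye flow cytometry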); settings: Am2.2-beta2AR cells, at 10 µM, stronger effect = higher value
[11] = molecular target: AP-2 complex subunit beta (Homo sapiens) (UniProt P63010); assay: beta-arrestin/AP2 interaction blockers – biochemical, validation set, GST-AP2 beads, flow cytometry, pilot screen (AID 504541); settings: FITC arrestin peptide, at 10 µM, stronger effect = higher value, AP2 beta2 appendage fragment, R879A mutant;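 further: AP2 carries R879A mutation and is captured from E. coli lysate; bead-bound FITC arrestin peptide fluorescence measuring arrestin peptide binding to AP2; 0% = DMSO wells and 100% = excess unlabeled arrestin peptide control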
[12] = cytosolic pH regulators acting via V-ATPase – S. cerevisiae, pHLuorin, HTS validation (AID 504600; in the data active means response above about 15%;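 further: plate controls were DMSO for no effect and reference compound for full effect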); settings: V-ATPase proton transport, at 10 µM, stronger effect = higher value
[13] = tested on: anti-desmoglein-3 scFv antibody binding to human DSG3; assay: blockers of pathogenic pemphigus antibody–desmoglein-3 binding – biochemical, validation compound set, bead-based, flow cytometry, pilot screen (AID 588368;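 active means binding below the plate cutoff, the plate median minus 3 SD, with a reading above zero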;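 further: signal is the median channel fluorescence of bead-bound GFP antibody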); settings: Protein G beads, DSG3-Fc, scFv-GFP binding, at 10 µM, stronger effect = lower value
[14] = Nile Red efflux blockade in pump-expressing yeast – validation compound set, multiplex, phenotypic, pilot screen (AID 588506;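 active means efflux inhibition above 0.42, the validation set average plus 4 SD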;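 further: Nile Red retained in cells so higher fluorescence means more efflux inhibition; 0 = negative control wells and 1 = enniatin B 25 µM full block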); settings: S. cerevisiae pump-expressing triplex, Nile Red efflux flow cytometry; at 10 µM; stronger effect = higher value; the pumps come from Candida albicans
[15] = molecular target: ATP-binding cassette sub-family B member 6 (Homo sapiens) (UniProt Q9NP58); assay: blockers of ABCB6-driven porphyrin uptake – K562-ABCB6 cells, flow cytometry, validation set, pilot screen (AID 588550;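 active means inhibition above the screen-wide mean plus 3 SD, about 51%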;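 further: 0% = DMSO wells and 100% = benzethonium chloride 70 µM positive control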); settings: K562-ABCB6 porphyrin accumulation, 1 h, at 10 µM, stronger effect = higher value
[16] = AML differentiation inducers, ER-HoxA9 marrow cells – cell-based, GFP/MAC1 double positive, flow cytometry, validation set, primary screen (AID 588685;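 active means differentiation response of at least 50%, scaled between solvent and reference control, from cells with both markers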;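 further: compound exposure lasts four days before antibody staining and flow analysis; 0% = DMSO wells and 100% = 5 µM fulvestrant positive control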); settings: stronger effect = higher value, normalized: vehicle 0, fulvestrant 100

Chain of AP-2 complex subunit beta (Homo sapiens) (P63010 whole entry, looked up, the tested form may be a part, one chain of several): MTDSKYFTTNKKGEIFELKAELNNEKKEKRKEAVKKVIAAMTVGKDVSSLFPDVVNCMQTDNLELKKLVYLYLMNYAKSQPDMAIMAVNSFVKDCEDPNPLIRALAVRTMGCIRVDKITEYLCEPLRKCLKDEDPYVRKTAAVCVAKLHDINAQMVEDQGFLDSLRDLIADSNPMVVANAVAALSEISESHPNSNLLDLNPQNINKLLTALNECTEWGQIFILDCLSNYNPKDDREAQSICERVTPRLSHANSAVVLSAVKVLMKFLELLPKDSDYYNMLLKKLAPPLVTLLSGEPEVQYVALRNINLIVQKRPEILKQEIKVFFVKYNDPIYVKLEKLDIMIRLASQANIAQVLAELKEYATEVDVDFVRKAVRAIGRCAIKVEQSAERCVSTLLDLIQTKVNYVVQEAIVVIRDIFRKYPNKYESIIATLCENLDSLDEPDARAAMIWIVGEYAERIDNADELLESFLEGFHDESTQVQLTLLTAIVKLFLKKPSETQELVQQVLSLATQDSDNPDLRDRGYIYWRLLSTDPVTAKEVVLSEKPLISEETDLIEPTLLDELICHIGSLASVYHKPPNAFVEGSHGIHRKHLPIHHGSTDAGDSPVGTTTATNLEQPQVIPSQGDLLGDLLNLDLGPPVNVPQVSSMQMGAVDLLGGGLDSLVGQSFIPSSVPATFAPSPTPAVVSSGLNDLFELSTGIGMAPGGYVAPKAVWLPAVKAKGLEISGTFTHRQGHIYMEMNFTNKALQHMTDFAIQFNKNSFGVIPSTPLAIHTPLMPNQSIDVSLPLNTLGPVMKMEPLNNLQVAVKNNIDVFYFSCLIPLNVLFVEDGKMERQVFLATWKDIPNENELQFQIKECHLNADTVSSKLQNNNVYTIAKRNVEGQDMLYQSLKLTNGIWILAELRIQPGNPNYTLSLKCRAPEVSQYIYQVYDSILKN
Chain of Beta-2 adrenergic receptor (Homo sapiens) (P07550 whole entry, looked up, the tested form may be a part): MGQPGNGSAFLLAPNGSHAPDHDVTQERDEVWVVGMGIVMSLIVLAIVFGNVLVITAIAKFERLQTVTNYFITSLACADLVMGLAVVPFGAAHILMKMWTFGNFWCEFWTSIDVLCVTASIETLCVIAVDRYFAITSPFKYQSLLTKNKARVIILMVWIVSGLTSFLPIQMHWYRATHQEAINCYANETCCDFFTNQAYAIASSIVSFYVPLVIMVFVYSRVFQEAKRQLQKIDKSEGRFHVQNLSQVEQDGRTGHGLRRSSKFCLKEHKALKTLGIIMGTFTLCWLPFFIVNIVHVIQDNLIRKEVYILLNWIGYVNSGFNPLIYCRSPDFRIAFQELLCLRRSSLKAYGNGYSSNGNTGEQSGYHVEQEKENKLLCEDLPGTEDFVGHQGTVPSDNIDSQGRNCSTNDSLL
Chain of Beta-adrenergic receptor kinase 1 (Homo sapiens) (P25098 whole entry, looked up): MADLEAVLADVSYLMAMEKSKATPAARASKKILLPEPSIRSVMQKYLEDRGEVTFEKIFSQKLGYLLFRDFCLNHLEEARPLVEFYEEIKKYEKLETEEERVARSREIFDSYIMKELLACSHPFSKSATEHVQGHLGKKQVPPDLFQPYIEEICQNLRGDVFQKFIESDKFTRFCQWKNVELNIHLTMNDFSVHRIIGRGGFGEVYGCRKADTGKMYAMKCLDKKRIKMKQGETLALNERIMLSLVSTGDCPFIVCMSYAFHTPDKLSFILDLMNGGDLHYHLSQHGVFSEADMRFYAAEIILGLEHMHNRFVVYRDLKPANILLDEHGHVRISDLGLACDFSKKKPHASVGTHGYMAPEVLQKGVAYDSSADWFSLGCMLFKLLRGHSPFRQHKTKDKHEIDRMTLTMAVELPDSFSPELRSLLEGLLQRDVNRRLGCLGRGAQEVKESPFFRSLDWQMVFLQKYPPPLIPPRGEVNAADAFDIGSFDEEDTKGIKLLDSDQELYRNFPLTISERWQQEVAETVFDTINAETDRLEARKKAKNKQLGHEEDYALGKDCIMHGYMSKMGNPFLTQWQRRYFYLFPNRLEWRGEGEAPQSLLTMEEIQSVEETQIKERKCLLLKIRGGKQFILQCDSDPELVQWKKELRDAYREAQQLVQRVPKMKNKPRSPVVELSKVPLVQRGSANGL
Chain of Integrin beta-1 (Homo sapiens) + Integrin alpha-4 (Homo sapiens) (P05556 whole entry, looked up): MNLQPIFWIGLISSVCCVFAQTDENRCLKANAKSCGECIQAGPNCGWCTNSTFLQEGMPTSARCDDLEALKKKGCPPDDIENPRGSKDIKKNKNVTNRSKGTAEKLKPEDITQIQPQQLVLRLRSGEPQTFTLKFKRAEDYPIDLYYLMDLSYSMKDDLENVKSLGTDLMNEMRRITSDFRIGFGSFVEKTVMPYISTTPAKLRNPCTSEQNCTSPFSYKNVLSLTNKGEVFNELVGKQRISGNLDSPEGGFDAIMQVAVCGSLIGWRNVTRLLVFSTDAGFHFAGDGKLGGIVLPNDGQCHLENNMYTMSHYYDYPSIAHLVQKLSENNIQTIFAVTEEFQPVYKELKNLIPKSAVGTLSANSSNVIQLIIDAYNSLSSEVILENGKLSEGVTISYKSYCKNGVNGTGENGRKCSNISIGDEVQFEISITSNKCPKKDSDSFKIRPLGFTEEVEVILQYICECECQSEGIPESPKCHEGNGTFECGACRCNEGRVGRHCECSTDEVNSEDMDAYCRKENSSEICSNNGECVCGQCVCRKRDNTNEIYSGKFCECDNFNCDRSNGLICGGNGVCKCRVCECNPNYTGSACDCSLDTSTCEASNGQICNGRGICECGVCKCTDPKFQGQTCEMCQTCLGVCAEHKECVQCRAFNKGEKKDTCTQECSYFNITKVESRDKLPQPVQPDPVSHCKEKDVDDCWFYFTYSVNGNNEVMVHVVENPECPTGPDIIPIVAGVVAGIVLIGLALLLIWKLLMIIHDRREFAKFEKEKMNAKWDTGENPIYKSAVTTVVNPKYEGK
Chain of Integrin beta-1 (Homo sapiens) + Integrin alpha-4 (Homo sapiens) (P13612 whole entry, looked up): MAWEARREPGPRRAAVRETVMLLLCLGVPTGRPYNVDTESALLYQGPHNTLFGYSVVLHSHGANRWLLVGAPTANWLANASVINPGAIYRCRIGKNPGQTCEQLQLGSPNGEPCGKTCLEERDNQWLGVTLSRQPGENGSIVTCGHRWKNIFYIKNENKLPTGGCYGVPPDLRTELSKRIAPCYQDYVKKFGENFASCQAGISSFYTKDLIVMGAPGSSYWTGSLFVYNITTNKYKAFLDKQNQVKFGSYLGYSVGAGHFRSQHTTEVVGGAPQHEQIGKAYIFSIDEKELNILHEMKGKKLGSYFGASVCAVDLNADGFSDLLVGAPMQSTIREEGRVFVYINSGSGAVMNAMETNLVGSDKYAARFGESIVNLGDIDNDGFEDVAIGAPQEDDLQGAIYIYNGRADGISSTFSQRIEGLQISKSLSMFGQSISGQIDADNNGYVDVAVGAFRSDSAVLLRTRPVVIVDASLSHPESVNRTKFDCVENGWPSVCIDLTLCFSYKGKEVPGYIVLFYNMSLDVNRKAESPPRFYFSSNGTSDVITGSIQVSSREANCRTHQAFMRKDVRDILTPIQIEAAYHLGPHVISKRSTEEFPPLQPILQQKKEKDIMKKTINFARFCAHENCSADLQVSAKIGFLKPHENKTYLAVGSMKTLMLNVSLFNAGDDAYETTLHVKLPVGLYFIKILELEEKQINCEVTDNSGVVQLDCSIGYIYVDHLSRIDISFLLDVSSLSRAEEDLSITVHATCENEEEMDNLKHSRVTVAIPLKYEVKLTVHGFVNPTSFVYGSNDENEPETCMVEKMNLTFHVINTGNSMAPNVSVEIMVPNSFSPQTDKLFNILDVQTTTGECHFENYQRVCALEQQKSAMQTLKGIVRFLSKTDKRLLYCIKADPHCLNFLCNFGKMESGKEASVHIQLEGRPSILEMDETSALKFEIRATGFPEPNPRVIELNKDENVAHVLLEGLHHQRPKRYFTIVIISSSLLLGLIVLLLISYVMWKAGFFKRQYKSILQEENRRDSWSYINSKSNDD
Chain of ATP-binding cassette sub-family B member 6 (Homo sapiens) (Q9NP58 whole entry, looked up): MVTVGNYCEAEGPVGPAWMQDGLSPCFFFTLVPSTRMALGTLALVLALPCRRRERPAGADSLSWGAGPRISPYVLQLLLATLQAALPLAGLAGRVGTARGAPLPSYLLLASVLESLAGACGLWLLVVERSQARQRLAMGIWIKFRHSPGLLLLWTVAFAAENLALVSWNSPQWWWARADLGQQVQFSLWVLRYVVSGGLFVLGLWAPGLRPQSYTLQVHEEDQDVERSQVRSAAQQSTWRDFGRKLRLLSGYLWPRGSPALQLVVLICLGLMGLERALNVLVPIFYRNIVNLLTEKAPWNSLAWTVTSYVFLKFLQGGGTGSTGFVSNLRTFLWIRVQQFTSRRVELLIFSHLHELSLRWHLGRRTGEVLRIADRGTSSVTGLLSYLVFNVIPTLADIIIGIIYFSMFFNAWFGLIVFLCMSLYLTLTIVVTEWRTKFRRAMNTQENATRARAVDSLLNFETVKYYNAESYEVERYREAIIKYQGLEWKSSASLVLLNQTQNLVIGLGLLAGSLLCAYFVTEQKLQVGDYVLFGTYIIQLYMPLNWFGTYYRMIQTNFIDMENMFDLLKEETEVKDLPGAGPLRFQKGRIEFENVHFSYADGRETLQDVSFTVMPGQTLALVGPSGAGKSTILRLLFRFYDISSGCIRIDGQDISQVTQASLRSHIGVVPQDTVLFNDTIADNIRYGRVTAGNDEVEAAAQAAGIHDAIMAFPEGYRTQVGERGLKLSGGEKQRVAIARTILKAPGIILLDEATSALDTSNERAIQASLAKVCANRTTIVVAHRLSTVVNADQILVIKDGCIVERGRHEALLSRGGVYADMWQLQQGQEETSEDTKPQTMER

Row | SMILES | percent of DMSO control GFP [1] | GFP response vs DMSO [2] | percent response of DMSO control [3] | GFP response vs DMSO [4] | GFP response, % of DMSO [5] | double positive events [6] | vesicle binding response [6] | inhibition [7] | superoxide response (% of plate) [8] | aptamer binding inhibition [9] | response [10] | inhibition [11] | response [12] | binding (% of control) [13] | efflux inhibition (fraction of control) [14] | inhibition [15] | differentiation response [16]
1 | COc1ccc(CNC(=O)c2c(O)c3cccc4c3n(c2=O)CCC4)cc1 | 104% (inactive) | 105% (inactive) | 93.9% (inactive) | 94.4% (inactive) | 99.4% (inactive) | 57.5% | 18.9% (inactive) | -7.47% (inactive) | 96.7% (inactive) | 9% (inactive) | 4.63% (inactive) | 7.55% (inactive) | -1.56% (inactive) | 99.5% (inactive) | 0.62 (active) | 5% (inactive) | 1.17% (inactive)
2 | N/C(Cc1ccc(Cl)cc1Cl)=N\OC(=O)c1ccc(Br)o1 | 93.5% (inactive) | 128% (inactive) | 106% (inactive) | 167% (active) | 43.5% (inactive) | 52.1% | 224% (inactive) | -11.3% (inactive) | 124% (inactive) | -2% (inactive) | 6.81% (inactive) | -11% (inactive) | 3.34% (inactive) | 105% (inactive) | -0.39 (inactive) | 2% (inactive) | 2.4% (inactive)
3 | Nc1ccc(C(=O)O)c(O)c1 | 102% (inactive) | 106% (inactive) and 107% (inactive) | 99.7% (inactive) and 96.7% (inactive) | 100% (inactive) and 111% (inactive) | 104% (inactive) and 106% (inactive) | 61.7% and 60.8% | 199% (inactive) and 232% (inactive) | -2.43% (inactive) and 6.4% (inactive) | 95.4% (inactive) and 103% (inactive) | 5% (inactive) and 4% (inactive) | -5.54% (inactive) and 8.67% (inactive) | -7.61% (inactive) and 3.32% (inactive) | -2.48% (inactive) and -0.83% (inactive) | 103% (inactive) and 100% (inactive) | 0.28 (inactive) and -0.03 (inactive) | 3% (inactive) and 8% (inactive) | -7.5% (inactive) and -31.2% (inactive)
4 | CC(=O)Nc1nnc(S(N)(=O)=O)s1 | 102% (inactive) | 95.1% (inactive) | 116% (inactive) | 88.1% (inactive) | 102% (inactive) | 62.4% | 1080% (inactive) | 17.2% (inactive) | 111% (inactive) | 5% (inactive) | -4.02% (inactive) | -5.06% (inactive) | 0.12% (inactive) | 102% (inactive) | 0.05 (inactive) | 16% (inactive) | 6.11% (inactive)
5 | O=C(Nc1ccccc1C(=O)N1CCCCCC1)c1ccccc1Cl | 103% (inactive) | 103% (inactive) | 94.9% (inactive) | 96.5% (inactive) | 102% (inactive) | 60.2% | 146% (inactive) | -10.3% (inactive) | 115% (inactive) | 4% (inactive) | -9.01% (inactive) | 26.6% (inactive) | -0.64% (inactive) | 100% (inactive) | -0.06 (inactive) | 7% (inactive) | 8.02% (inactive)
6 | COc1cc2c(cc1OC)-c1nnc(C)n1C(C)(C)C2 | 100% (inactive) | 94.1% (inactive) | 107% (inactive) | 102% (inactive) | 100% (inactive) | 59.4% | 211% (inactive) | -1.79% (inactive) | 94.7% (inactive) | 2% (inactive) | 3.64% (inactive) | -4.56% (inactive) | 7.5% (inactive) | 100% (inactive) | -0.21 (inactive) | 4% (inactive) | -28% (inactive)
7 | Cc1nc(N)nc2c1CCCC2 | 89.1% (inactive) | 133% (inactive) | 99.2% (inactive) | 74.8% (inactive) | 94.9% (inactive) | 62.1% | 179% (inactive) | 6.46% (inactive) | 102% (inactive) | 5% (inactive) | -4.6% (inactive) | -2.43% (inactive) | -0.37% (inactive) | 109% (inactive) | -0.31 (inactive) | 13% (inactive) | -9.83% (inactive)
8 | CSCC[C@H](NC(=O)OC(C)(C)C)C(=O)N1CCC(C(=O)N[C@@H](C)C(=O)O)CC1 | 99.6% (inactive) | 105% (inactive) | 102% (inactive) | 89.4% (inactive) | 98.8% (inactive) | 65.4% | 154% (inactive) | 9.71% (inactive) | 98.8% (inactive) | 2% (inactive) | 6.5% (inactive) | -16% (inactive) | -1.98% (inactive) | 103% (inactive) | -0.22 (inactive) | 8% (inactive) | 0.41% (inactive)
9 | COC(=O)[C@H]1[C@H]2C[C@@H]3c4[nH]c5cc(OC)ccc5c4CCN3C[C@H]2C[C@@H](OC(=O)c2ccc(N)cc2)[C@@H]1OC | 105% (inactive) | 98.3% (inactive) | 111% (inactive) | 94% (inactive) | 102% (inactive) | 64.5% | 828% (inactive) | -393% (inactive) | 97% (inactive) | 3% (inactive) | -18.1% (inactive) | -1.6% (inactive) | -2.37% (inactive) | 104% (inactive) | -0.17 (inactive) | -53% (inactive) | 0.24% (inactive)
10 | NC[C@H]1O[C@H](O[C@H]2[C@H](O)[C@@H](O[C@H]3O[C@H](CO)[C@@H](O)[C@H](N)[C@H]3O)[C@H](N)C[C@@H]2N)[C@H](N)C[C@@H]1O | 101% (inactive) | 102% (inactive) | 95.1% (inactive) | 109% (inactive) | 110% (inactive) | 63.2% | 273% (inactive) | 12.5% (inactive) | 110% (inactive) | 3% (inactive) | -5.14% (inactive) | -4.09% (inactive) | -21.1% (inactive) | 109% (inactive) | 0.04 (inactive) | 2% (inactive) | -7.94% (inactive)
11 | CC1Cc2ccccc2N1NC(=O)c1ccc(Cl)c(S(N)(=O)=O)c1 (stereo not drawn) | 105% (inactive) | 103% (inactive) | 105% (inactive) | 106% (inactive) | 114% (inactive) | 41.4% | 19.9% (active) | 3.14% (inactive) | 99.9% (inactive) | 1% (inactive) | -28.6% (inactive) | 7.39% (inactive) | 2.79% (inactive) | 99.5% (inactive) | 0.04 (inactive) | 7% (inactive) | 11.8% (inactive)
12 | Cc1ccc(C2=NOC(=O)/C2=C\C=C\c2ccccc2)cc1 | 107% (inactive) | 101% (inactive) | 108% (inactive) | 139% (inactive) | 73.5% (inactive) | 69.9% | 167% (inactive) | 33.8% (inactive) | 113% (inactive) | -4% (inactive) | 34% (inactive) | 13% (inactive) | -2.56% (inactive) | 105% (inactive) | -0.17 (inactive) | -16% (inactive) | -4.57% (inactive)
13 | NNC(=O)c1ccncc1 | 102% (inactive) | 113% (inactive) | 93.9% (inactive) | 117% (inactive) | 105% (inactive) | 61.7% | 175% (inactive) | -14.1% (inactive) | 90.8% (inactive) | 4% (inactive) | -10.5% (inactive) | -2.19% (inactive) | 2.56% (inactive) | 98.4% (inactive) | -0.1 (inactive) | 1% (inactive) | -2.4% (inactive)
14 | CC(C)OC(=O)C1C(=O)CC(C)(O)C(C(=O)OC(C)C)C1c1cccc(O)c1 (stereo not drawn) | 105% (inactive) | 99.7% (inactive) | 105% (inactive) | 101% (inactive) | 114% (inactive) | 55.9% | 278% (inactive) | -18.5% (inactive) | 85.3% (inactive) | -5% (inactive) | 6.25% (inactive) | 29.4% (inactive) | -3.54% (inactive) | 99.8% (inactive) | -0.22 (inactive) | -13% (inactive) | -11.9% (inactive)
